Results filed as inconclusive are left out. A number with no mark means an inactive call. The source made the active and inactive calls. Calls come from the whole dose curve.
molecular target: Beta-2 adrenergic receptor (Homo sapiens) (UniProt P07550); assay: Adrenergic beta2 receptor (ADRB2) small molecule agonists, cell-based qHTS assay (AID 1963593); details: CHO-ADRB2 cells, cAMP HTRF, 30 min; series mostly up to 92.4 µM; activation: at the top concentration
From the text: National Center for Advancing Translational Sciences [NCATS]
Division of Preclinical Innovation [DPI]
U.S. Environmental Protection Agency [EPA]
National Institutes of Environmental Health Sciences [NIEHS]
National Toxicology Program [NTP]
U.S. Food and Drug Administration [FDA]
Beta adrenergic receptors (Beta-ARs) belong to the G-protein coupled receptor (GPCR) superfamily, includes three subtypes - beta1, beta2, and beta3. Beta1-AR is the predominant receptor subtype expressed in the heart, and beta2-AR is expressed in the kidney, lung, blood vessel and in the heart, and beta3 is found in the adipocytes. Beta1 and 2 ARs couple to Gs protein and elevate cyclic adenosine mono phosphate (cAMP), which activates protein kinase A and leads to the downstream signaling responsible for the physiological actions. Beta-AR agonists or antagonists are the most prescribed therapeutic agents for heart failure and asthma, and these were one of the first target receptors for the rational drug design. Tox21 10K compound library was screened using the cAMP-Gs dynamic assay (Cisbio Bioassays, Shelton, CT) to identify agonists/antagonists of the Gs-coupled human adrenergic, beta2 receptor (ADRB2) in the CHO-ADRB2 cell line (Codex BioSolutions, Inc. Gaithersburg, MD), which stably over-expresses ADRB2. The principle of cAMP-Gs dynamic assay is based on HTRF technology, which facilitates the fluorescence resonance energy transfer (FRET) between donor Europium cryptate and acceptor d2-labeled cAMP. The cAMP generated within cells competes with the red acceptor, d2-labled cAMP, for binding to the monoclonal anti-cAMP-cryptate (Europium donor). An increase in intracellular cAMP leads to the disruption of FRET signal, and the signal is inversely proportional to the cAMP concentration. Isoproterenol HCl (Sigma-Aldrich, St. Louis, MO) was used as a positive control in the screening.
Tox21 Assay Protocol Summary:
CHO-ADRB2 cells were dispensed at 1,000/well in 4uL assay medium into white/solid 1536-well plates (Greiner Bio-One North America Inc., Monroe, NC) using a Multidrop Combi dispenser (ThermoFisher Scientific, Waltham, MA). The assay plates were incubated at 37C and 5% CO2 for an overnight (18-20hr). Then positive control and test compounds dissolved in DMSO were transferred to the assay plates at 23nL using a Pintool station (Wako, San Diego, CA). Following the compound and positive control transfer, 1uL stimulation mix containing 100uM IBMX and 25uM Ro-20-1724 was added to each well of the assay plates using BioRAPTR Flying Reagent Dispenser (FRD, Beckman Coulter, Brea, CA). The assay plates were incubated at room temperature for 0.5hr. Then 2.5ul each d2-labled cAMP and anti-cAMP-cryptate solutions were added separately to each well of the assay plates using an FRD and the assay plates were incubated at room temperature for 1hr.
% is set by controls: 0 for no effect and ±100 for the full control effect.

Sequence of Beta-2 adrenergic receptor (Homo sapiens) (P07550 whole entry, looked up): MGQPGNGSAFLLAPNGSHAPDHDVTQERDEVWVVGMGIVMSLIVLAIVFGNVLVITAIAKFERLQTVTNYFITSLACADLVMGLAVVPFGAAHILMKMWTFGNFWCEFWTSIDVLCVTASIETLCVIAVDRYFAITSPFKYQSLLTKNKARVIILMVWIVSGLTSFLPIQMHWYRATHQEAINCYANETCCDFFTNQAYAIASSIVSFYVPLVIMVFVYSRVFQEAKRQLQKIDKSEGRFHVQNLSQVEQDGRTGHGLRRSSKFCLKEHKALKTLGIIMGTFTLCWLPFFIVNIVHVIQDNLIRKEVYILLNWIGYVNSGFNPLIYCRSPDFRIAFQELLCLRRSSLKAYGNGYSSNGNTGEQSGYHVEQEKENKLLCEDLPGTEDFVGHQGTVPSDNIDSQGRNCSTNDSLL

Row | SMILES | activation | Potency
1 | C=C(C)C(=O)OC(C)C | -2.53% | –
2 | NC[C@H]1O[C@H](O[C@H]2[C@H](O)[C@@H](O[C@H]3O[C@H](CO)[C@@H](O)[C@H](N)[C@H]3O)[C@H](N)C[C@@H]2N)[C@H](N)[C@@H](O)[C@@H]1O | 1.3% [at 19 µM] | –
3 | CC[C@@H]1C[C@H](N(Cc2cc(C(F)(F)F)cc(C(F)(F)F)c2)C(C)=O)c2cc(C(F)(F)F)ccc2N1C(=O)OC(C)C | 1.53% | –
4 | COc1ccc(C(=O)CC(=O)c2ccc(C(C)(C)C)cc2)cc1 | -12.3% [at 42.5 µM] | –
5 | OCCCC1CCCCC1 | 29.1% | –
6 | CCCCCCOC(=O)CC | 8.55% | –
7 | Cc1cc(OCCOCC[N+](C)(C)Cc2ccccc2)ccc1C(C)(C)CC(C)(C)C | -16.3% [at 42.5 µM] | –
8 | CC1COc2ccccc2N1 (stereo not given) | 14.6% | –
9 | CC(=O)c1ccc(O)c(C(N)=O)c1 | 3.89% [at 42.5 µM] | –
10 | CCCCCCCCCCCCCCCCC | 2.87% | –
11 | CCO[Si](OCC)(OCC)c1ccccc1 | 11.8% | –
12 | CC(=O)N[C@H]1[C@H]([C@H](O)[C@H](O)CO)OC(C(=O)O)=C[C@@H]1N=C(N)N | 22% [at 42.5 µM] | –
13 | COc1ccc(C)cc1 | -5.12% | –
14 | CC(=O)OCC1=C(C(=O)O)N2C(=O)[C@@H](NC(=O)Cc3cccs3)[C@H]2SC1 | -2.32% [at 42.5 µM] | –
15 | Nc1nccs1 | 2.01% | –
16 | Cc1cc(C)c(C(=O)O)c(C)c1 | -2.23% | –
17 | COC(=O)CCC(=O)O | 12.6% | –
18 | CC(C)(C)OC(=O)c1cccc(N)c1 | -5.76% | –
19 | COCCCOc1cc(C[C@@H](C[C@H](N)[C@@H](O)C[C@H](C(=O)NCC(C)(C)C(N)=O)C(C)C)C(C)C)ccc1OC | -9.24% [at 42.5 µM] | –
20 | CCOC(=O)c1ccc(O)c(O)c1 | 3.45% [at 42.5 µM] | –

Row | SMILES | activation | Potency
21 | c1ccc2c(c1)CCC2 | -2.33% | –
22 | CCN1C(=O)c2ccccc2C1Nc1ccc(OCCN2CCCCC2)cc1 (stereo not given) | -20.4% [at 42.5 µM] | –
23 | CCCCN(CCO)CCO | -11.9% | –
24 | O=C(c1ccc(OCCN2CCCCC2)cc1)c1c(-c2ccc(O)cc2)sc2cc(O)ccc12 | -14.9% | –
25 | CCN(CC)CCN | -2.7% [at 42.5 µM] | –
26 | Cc1cccc(C)c1[N+](=O)[O-] | – | inactive
27 | Clc1cc(Cl)c(Cl)c(Cl)c1Cl | -7.64% | –
28 | CC(C)(C)OC=O | -21% | –
29 | COc1cccc(Br)c1 | 14.2% | –
30 | CN(C)CCOC(c1ccc(Cl)cc1)c1ccccn1 (stereo not given) | -33.2% [at 42.5 µM] | –
31 | CC(C)(C)c1nnc(NS(=O)(=O)c2ccc(N)cc2)s1 | 4.54% [at 42.5 µM] | –
32 | CC(=O)OCCN(CCOC(C)=O)c1ccc(N=Nc2ccc([N+](=O)[O-])cc2C#N)cc1 | -1.54% | –
33 | CCCCCCCCN(C)C | 15.3% | –
34 | COc1cccc(OC)c1 | -16.1% | –
35 | COc1ccc(Cl)cc1C | -14.7% | –
36 | O=C1OC(=O)c2c(Cl)c(Cl)c(Cl)c(Cl)c21 | -10.3% | –
37 | O=C(O)CNC(=O)c1ccc(CO)o1 | -18.7% | –
38 | Cc1onc(-c2ccccc2)c1C(=O)Cl | 8.66% [at 42.5 µM] | –
39 | C1CN(CCOCCN2CCOCC2)CCO1 | -15.9% | –
40 | CC(O)CNCC(C)O (stereo not given) | -0.976% | –

— PubChem BioAssay (Tox21)
